Molecules are shown by their SMILES. The whole screen tested about 69,000 compounds, of which about 1,000 (1.4%) showed an effect of 50% or more. The sample as a whole holds a higher share of strong results than the screen did.

This assay has as its system Leishmania donovani. Kind of assay: Leishmania intramacrophage assay. Type of assay: functional, organism-based. Further details: scale not given: in the data most compounds retested in dose-response had high values.

As for `COc1ccc2cc(CN(C)C(C)c3nc(C4CC4)no3)ccc2c1` (centres undefined), the “Percent Effect” value (30.3 µM, […]) came to 57.64%. Regarding `CC(c1nc(C2CC2)no1)N(C)Cc1ccc2c(c1)OCCO2` (centres undefined), the “Percent Effect” value (30.3 µM, […]) turned out to be 14.22%. In the case of `COc1ccc2cc(CN(C)C(C)c3nc(C(C)(C)C)no3)ccc2c1` (centres undefined), under “30.3 µM, […]”, the “Percent Effect” value is 20.66%. Consider `CSCc1noc(CNC(=O)c2cc(C)c(C)[nH]c2=O)n1`, for which the “Percent Effect” value (30.3 µM, […]) came to 20.7%. As for `Cc1cnc(NC2CCN(CC(=O)Nc3ccccc3)CC2)nc1C`, where the note is “30.3 µM, […]”, the “Percent Effect” value was 18.37%.

As for `COc1ccnc(NC2CCN(CC(=O)Nc3ccccc3)CC2)n1`, under “30.3 µM, […]”, the “Percent Effect” value is -0.8363%. Still for that read-out and setting: with `O=C(CN1CCC(Nc2ncccn2)CC1)Nc1ccccc1` the figure was 51.04%.

Regarding `CCc1nnc(CN(CC)C(=O)C2CC(=O)N(C3CCCC3)C2)o1` (centres undefined), under “30.3 µM, […]”, the “Percent Effect” value is listed as -15.82%. Consider `Cc1nn(C)c(Oc2ccc(Cl)cc2)c1CN1CCOC(CN)C1` (centres undefined), for which the “Percent Effect” value (30.3 µM, […]) is recorded as 3.142%. Take `Cc1nn(C)c(Oc2ccc(Cl)cc2)c1CN1CC[C@H](CO)[C@@H](O)C1`: the “Percent Effect” value (30.3 µM, […]) was determined as 9.933%.

With `Cc1nn(C)c(Oc2ccc(Cl)cc2)c1CN1CCC(CN)C1` (centres undefined), the “Percent Effect” value (30.3 µM, […]) was 74.8%. Same read-out and setting: with `Cc1cccc(SC2CCN(C(=O)CCCS(N)(=O)=O)CC2)c1` the figure was 24.28%; with `CC(=O)NCCCC(=O)N1CCC(Sc2cccc(C)c2)CC1`, 42.91%. On the same count and under the same terms, with `Cc1cccc(SC2CCN(C(=O)CCCn3cnnn3)CC2)c1` the figure was 53.34%. Take `CCOCC(=O)N1CSCC1C(=O)N(C)Cc1ccco1` (centres undefined): the “Percent Effect” value (30 µM) was 13.38%.

For the compound `Cc1nc(N2CC[C@@H](c3ccc4ccccc4c3)[C@H](O)C2)no1`, the “Percent Effect” value (30.3 µM, […]) is 18.28%. For `CCCc1nc(N2CC[C@@H](c3ccc4ccccc4c3)[C@H](O)C2)no1`, the “Percent Effect” value (30.3 µM, […]) is given as 50.36%. Regarding `CCCc1nc(N2CC[C@@H](c3ccc4c(c3)OCO4)[C@H](O)C2)no1`, the “Percent Effect” value (30.3 µM, […]) turned out to be 11.09%. Turning to `Cc1cc(N2CCc3c(nc(C(C)C)n3C)C2)nc(N)n1`, where the note is “30.3 µM, […]”, the “Percent Effect” value stood at 17.43%.

For `Cc1nc(C)n(CC2CN(CC(=O)Nc3cccnc3)CCO2)n1` (centres undefined), the “Percent Effect” value (30 µM, 30.03 µM) came out at 31.54%. In the case of `Cc1nc(C)n(CC2CCCN2CC(=O)Nc2ccncc2)n1` (centres undefined), the “Percent Effect” value (30.3 µM, […]) came out at 50.98%.

With `Cc1nc(C)n(CC2CCCN2CC(=O)Nc2cccnc2)n1` (centres undefined), for the setting “30.3 µM, […]”, the “Percent Effect” value is on record as 2.659%. As to `Cc1nc(C)n(CC2CCCCN2CC(=O)Nc2ccncc2)n1` (centres undefined), the “Percent Effect” value (30 µM, 30.03 µM) is reported as -8.014%. On to `Cc1nc(C)n(CC2CCCN(CC(=O)Nc3ccncc3)C2)n1` (centres undefined), for which the “Percent Effect” value (30 µM) is given as 29.85%. On to `Cc1nc(C)n(CC2CCCN(CC(=O)Nc3cccnc3)C2)n1` (centres undefined), for which, where the note is “30.3 µM, […]”, the “Percent Effect” value is listed as 59.36%. Regarding `Cc1nc(CN(C)C2CCCN(Cc3noc(C4CC4)n3)C2)oc1C` (centres undefined), the “Percent Effect” value (30 µM) is reported as -8.721%. In the case of `OCc1ccc(-c2nccn2CCc2nc3c(s2)CCCC3)o1`, the “Percent Effect” value (30.3 µM, […]) is -3.192%. Still for that read-out and setting: next, `O=C(NCCc1ccn(-c2ccc(F)cc2)n1)C1CCCOC1` (centres undefined): 11.22%.

For the compound `CCN(CC)C(=O)NC(C)c1ccc(Oc2cccnc2)c(F)c1` (centres undefined), the “Percent Effect” value (30.3 µM, […]) is -9.456%. Take `CC(NC(=O)N(C)C1CC1)c1ccc(Oc2cccnc2)c(F)c1` (centres undefined): the “Percent Effect” value (30.3 µM, […]) was determined as 4.744%. For the compound `CC(NC(=O)CN(C)C(C)C)c1ccc(Oc2cccnc2)c(F)c1` (centres undefined), the “Percent Effect” value (30.3 µM, […]) amounted to 51.39%. Regarding `C=C(C)COc1cccc(C(=O)N(CC)Cc2noc(C)n2)c1`, for the setting “30.3 µM, […]”, the “Percent Effect” value turned out to be 17.93%. For `Cc1nc[nH]c1CN(Cc1ccccc1)C1CC(C)(C)NC(C)(C)C1.O=C(O)CC(O)(CC(=O)O)C(=O)O`, the “Percent Effect” value (30.3 µM, […]) came out at 45.23%. Regarding `Cc1nc[nH]c1CN(Cc1ccccc1F)C1CC(C)(C)NC(C)(C)C1.O=C(O)CC(O)(CC(=O)O)C(=O)O`, for the setting “30.3 µM, […]”, the “Percent Effect” value was 53.75%. With `COc1cccc(NC(=O)Cn2c(=O)nc(N)c3cc(C)sc32)c1`, for the setting “30.3 µM, […]”, the “Percent Effect” value worked out at 12.79%. `Cc1cc2c(N)nc(=O)n(CC(=O)Nc3ccccc3)c2s1`: the “Percent Effect” value (30.3 µM, […]) is given as 6.295%.

With `Cc1cc2c(N)nc(=O)n(CC(=O)Nc3cccc(Cl)c3)c2s1`, under “30.3 µM, […]”, the “Percent Effect” value turned out to be 52.64%. On to `Cc1nc(CN2CCN(C(=O)NC(C)Cn3ccnc3)CC2)cs1` (centres undefined), for which the “Percent Effect” value (30 µM) was 14.72%. On the same count and under the same terms, with `CNC(=O)C1CCN(CC(=O)Nc2cc(C(C)C)no2)CC1` the figure was 21.46%. Turning to `CS(=O)(=O)NCc1noc2c1CN(C(=O)C1CCC1)CC2`, under “30.3 µM, […]”, the “Percent Effect” value is 11.5%. On to `CCN1CC(CN(C)Cc2nc(-c3ccoc3)oc2C)CC1=O` (centres undefined), for which, for the setting “30.3 µM, […]”, the “Percent Effect” value is on record as -10.15%. Turning to `CCN1CC(CN(C)Cc2nc(-c3ccc(F)cc3)oc2C)CC1=O` (centres undefined), the “Percent Effect” value (30.3 µM, […]) came out at 13.51%.

As to `CCN1CC(CN(C)Cc2nc(-c3ccc(C)o3)oc2C)CC1=O` (centres undefined), where the note is “30.3 µM, […]”, the “Percent Effect” value is listed as 59.94%. On the same count and under the same terms, next, `CN(C)C(=O)C1(c2cnccn2)CCCN1C(=O)Cc1ccsc1` (centres undefined): 25.36%; `CCn1c(C)nc2cc(NC(=O)CC3CCN(S(C)(=O)=O)CC3)ccc21`: 32.47%. As to `CNC(=O)c1ncn2c1CN(CCC(C)C)S(=O)(=O)c1ccccc1-2`, the “Percent Effect” value (30.3 µM, […]) is recorded as 54.17%. Turning to `CCN1Cc2c(C(=O)NC)ncn2-c2ccccc2S1(=O)=O`, for the setting “30.3 µM, […]”, the “Percent Effect” value stood at 2.291%.

With `CC(C)CCN1Cc2c(C(=O)O)ncn2-c2ccccc2S1(=O)=O`, the “Percent Effect” value (30 µM, 30.03 µM) was -20.47%. On to `COc1ccc(CNC(=O)c2ccoc2CN2CCNC(=O)C2)cc1`, for which the “Percent Effect” value (30.3 µM, […]) is -8.396%.

For `CC(C)N(C)Cc1cn2c(n1)CN(C(=O)c1ccc[nH]1)CC2`, the “Percent Effect” value (30.3 µM, […]) turned out to be 13.65%.

In the case of `Cc1cc(-c2cnc(C(C)C)nc2CN(C)C(=O)c2ccccn2)on1`, the “Percent Effect” value (30.3 µM, […]) amounted to 10.54%.

Regarding `CC(C)N(C)CCCNC(=O)c1cnn(C(C)(C)C)c1C(F)(F)F`, the “Percent Effect” value (30.3 µM, […]) is on record as 10.25%. Take `FC(F)(F)c1cccc(OC2CCN(Cc3ccccn3)CC2)c1`: the “Percent Effect” value (30.3 µM, […]) is recorded as -24.32%. Regarding `OC1(CN2CCC(Oc3cccc(C(F)(F)F)c3)CC2)CNCCOC1` (centres undefined), the “Percent Effect” value (30.3 µM, […]) is listed as 78.32%. Consider `OC1(CN2CCC(Oc3cccc(C(F)(F)F)c3)CC2)CCNC1` (centres undefined), for which the “Percent Effect” value (30.3 µM, […]) worked out at 100.3%.

As for `OC1(CNCCN2CCc3ccccc32)CNCCOC1` (centres undefined), the “Percent Effect” value (30.3 µM, […]) was found to be 12.43%. Take `CC(N)C(=O)N1CCC(Oc2cccc(C(F)(F)F)c2)CC1` (centres undefined): the “Percent Effect” value (30.3 µM, […]) was determined as 75.62%.

Turning to `OC1(CN2CCC(Oc3cccnc3)CC2)CNCCOC1` (centres undefined), the “Percent Effect” value (30.3 µM, […]) was -1.613%. Still for that read-out and setting: next, `O=C(c1ccncc1)N1CCC(Oc2cccc(C(F)(F)F)c2)CC1`: 7.291%; `Nc1cc(C(=O)N2CCC(Oc3cccc(C(F)(F)F)c3)CC2)ccn1`: 3.315%; `FC(F)(F)c1cccc(OC2CCN(Cc3c[nH]cn3)CC2)c1`: 0.2013%. Same read-out and setting: next, `FC(F)(F)c1cccc(OC2CCN(Cc3ncc[nH]3)CC2)c1`: 17.17%; `OC1(CN2CCCC2)COCCN(c2cc(C(F)(F)F)ccn2)C1` (centres undefined): 29.85%. For the compound `OC1(CN2CCN(c3cccc(C(F)(F)F)c3)CC2)CNCCOC1` (centres undefined), the “Percent Effect” value (30.3 µM, […]) came to 51.12%.

(Values after ChEMBL document CHEMBL3988442, “University of Dundee, Small-Polar-MMV Screening Library” (2021).)
